Assay [1] addresses Estrogen-related receptor gamma (Homo sapiens) (UniProt P62508). As to the kind of experiment: ATG_ERRg_TRANS: Attagene TRANS-FACTORIAL HepG2 Assay for human Estrogen-Related Receptor gamma (ERRg) (AID 2282977; active means hit-call score of the fitted dose curve at least 0.9, where 1 is the maximum;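 further: hits increase reporter signal over DMSO so potencies reflect activators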). To be noted: HepG2 Attagene TRANS reporter, ERRg transactivation. Put shortly:
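Transfect HepG2 with multiple GAL4-UAS reporter transcription units; dose chemicals 24 h; isolate RNA, reverse-transcribe with oligo(dT), PCR-amplify, label with 6-FAM, digest with HpaI; size fragments by capillary electrophoresis. DMSO serves as negative control.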

Assay [2] has as its target Glucocorticoid receptor (Homo sapiens) (UniProt P04150). As to the kind of experiment: ATG_GR_TRANS: Attagene TRANS-FACTORIAL HepG2 Assay for human Glucocorticoid Receptor (GR) (AID 2282978; active means hit-call score of the fitted dose curve at least 0.9, where 1 is the maximum;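 further: activators score as hits since higher reporter transcript over DMSO is fitted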). To be noted: HepG2 Attagene TRANS GR reporter, mRNA transcription. Put shortly:
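Measurement of GAL4-UAS-driven reporter mRNA in human HepG2 liver cells 24 h post-dosing, using RT-PCR with fluorescent labelling and capillary electrophoresis; the transfected constructs report exogenous NR-GAL4 chimera activity, fitted upward against DMSO.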

Assay [3] concerns the target Oxysterols receptor LXR-alpha (Homo sapiens) (UniProt Q13133). As to the kind of experiment: ATG_LXRa_TRANS: Attagene TRANS-FACTORIAL HepG2 Assay for human Liver X Receptor alpha (LXRa) (AID 2282980; active means hit-call score of the fitted dose curve at least 0.9, where 1 is the maximum). To be noted: HepG2 Attagene TRANS reporter, LXRa transactivation. In short, it runs like this:
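Chemical-induced reporter mRNA measured by RT-PCR with fluorescent labelling and capillary electrophoresis after 24 h dosing of transiently transfected HepG2 cells expressing exogenous NR-Gal4 chimeras; increases scored against DMSO baseline.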

Assay [4] concerns the target Transcriptional activator Myb (Homo sapiens) (UniProt P10242). The assay is described as follows: ATG_Myb_CIS: Attagene CIS-FACTORIAL HepG2 Assay for human Myeloblastosis (Myb) Proto-Oncogene Transcription Factor (AID 2282986). To be noted: HepG2 Attagene CIS-FACTORIAL Myb reporter transcription; actives raise or lower the signal. Put shortly: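 Fluorescence signals from capillary electrophoresis of RT-PCR-amplified reporter cDNA give the read-out. Cells: HepG2 transfected with multiple cis-regulated reporter units. Exposure lasts 24 hours; DMSO defines baseline for gain or loss of signal.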

In assay [5] the target is Nuclear respiratory factor 1 (Homo sapiens) (UniProt Q16656). The assay is described as follows: ATG_NRF1_CIS: Attagene CIS-FACTORIAL HepG2 Assay for human Nuclear Respiratory Factor 1 (NRF1) Orphan Gene (AID 2282987). To be noted: HepG2 NRF1 cis-element reporter, Attagene multiplex; actives raise or lower the signal. In short, it runs like this:
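Transcriptional reporter readout, one component of a 52-endpoint multiplexed HepG2 panel. Exposure 24 h; mRNA detected via RT-PCR and fluorescent capillary electrophoresis; fitting in both directions against DMSO.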

The nature of assay [6]: ATG_NFI_CIS: Attagene CIS-FACTORIAL HepG2 Assay for human Nuclear Factor I (NFI) (AID 2282989). To be noted: HepG2 cis-regulatory reporter, NFI response element transcription; actives raise or lower the signal. Put shortly: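 Endogenous TF activity in HepG2 cells transiently transfected with cis-element-driven multiplexed reporter units, read 24 h after dosing. Reporter mRNA quantified by RT-PCR, 6-FAM labelling, HpaI digestion and capillary electrophoresis; bidirectional fit versus DMSO.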

Assay [7] addresses Myc proto-oncogene protein (Homo sapiens) (UniProt P01106). As to the kind of experiment: ATG_Myc_CIS: Attagene CIS-FACTORIAL HepG2 Assay for human Myelocytomatosis (Myc) Proto-Oncogene Transcription Factor (AID 2282990). To be noted: HepG2, Attagene cis-reporter transcription factor activity; actives raise or lower the signal. In short, it runs like this:
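HepG2 cells transiently transfected with multiple cis-promoter-driven reporter transcription units, so endogenous TF activity is read. After 24 h compound exposure, reporter mRNA was quantified by RT-PCR, 6-FAM labelling, HpaI digestion and capillary electrophoresis; bidirectional fit versus DMSO.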

Assay [8] in a line: ATG_NF_kB_CIS: Attagene CIS-FACTORIAL HepG2 Assay for human Nuclear Factor Kappa B (NF-kB) (AID 2282991). To be noted: HepG2 Attagene cis-factorial NF-kB reporter mRNA; actives raise or lower the signal. Put shortly:
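HepG2, transient multi-reporter transfection, cis promoter elements (endogenous TFs). 24 h exposure. Total RNA → RT → PCR → 6-FAM label → HpaI → CE. Gain/loss vs DMSO.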

Assay [9] in a line: ATG_NRF2_ARE_CIS: Attagene CIS-FACTORIAL HepG2 Assay for human Nuclear Factor Erythroid 2 Related Factor 2 (NFR2) response to Antioxidant Response Elements (ARE) (AID 2282992).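 On AC50: reporter mRNA level measured by RT-PCR and capillary electrophoresis fluorescence.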 To be noted: HepG2 Attagene ARE/NRF2 reporter, transcription factor activity; actives raise or lower the signal. In short, it runs like this:
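Transient MRTU transfection of HepG2; 24 h compound exposure; TriZol RNA, RT with oligo(dT), PCR, 6-FAM primer extension, HpaI cut, CE. Bidirectional fit vs DMSO.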

Assay [10] is described as follows: ATG_Oct_MLP_CIS: Attagene CIS-FACTORIAL HepG2 Assay for human Octamer-Binding Transcription Factor (Oct) (AID 2282993). To be noted: HepG2 Attagene cis-factorial Oct reporter, mRNA; actives raise or lower the signal. Put shortly: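 HepG2 cells transiently transfected with cis-element-driven reporter transcription units (endogenous TF activity); 24 h compound exposure. Reporter mRNA quantified by RT-PCR, 6-FAM labelling, HpaI digestion and capillary electrophoresis; bidirectional fit versus DMSO baseline.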

Assay [11] concerns the target Bile acid receptor (Homo sapiens) (UniProt Q96RI1). As to the kind of experiment: ATG_FXR_TRANS: Attagene TRANS-FACTORIAL HepG2 Assay for Farnesoid X Receptor (FXR) (AID 2282979; active means hit-call score of the fitted dose curve at least 0.9, where 1 is the maximum;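 further: hits raise reporter mRNA above DMSO so AC50 marks FXR activation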). To be noted: HepG2 Attagene TRANS FXR-GAL4 reporter transcription. Put shortly:
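Reporter transcripts from transfected HepG2 cells were measured 24 h after dosing, using RT-PCR with capillary electrophoresis of 6-FAM-labelled fragments. The read-out reflects activity of exogenous FXR-Gal4 chimera on GAL4-UAS units, with induction relative to DMSO.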

Assay [12] concerns the target Oxysterols receptor LXR-beta (Homo sapiens) (UniProt P55055). The assay is described as follows: ATG_LXRb_TRANS: Attagene TRANS-FACTORIAL HepG2 Assay for human Liver X Receptor beta (LXRb) (AID 2282981; active means hit-call score of the fitted dose curve at least 0.9, where 1 is the maximum). To be noted: HepG2 Attagene TRANS GAL4-LXRb reporter, mRNA. In short, it runs like this:
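In this TRANS format, exogenous chimeric NR-Gal4 protein activity, not endogenous factors, drives reporter expression in transfected human HepG2 cells. Exposure lasted 24 h; reporter mRNA was read by fluorescent capillary electrophoresis.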

Assay [13] addresses Hepatocyte nuclear factor 4-alpha (Homo sapiens) (UniProt P41235). As to the kind of experiment: ATG_HNF4a_TRANS: Attagene TRANS-FACTORIAL HepG2 Assay for human Hepatocyte Nuclear Factor 4 alpha (HNF4a) (AID 2282982; active means hit-call score of the fitted dose curve at least 0.9, where 1 is the maximum). To be noted: HepG2 HNF4a transactivation reporter, mRNA readout. Put shortly: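 Cells used were human HepG2, transiently carrying GAL4-UAS reporter units read out against exogenous NR-GAL4 chimeras. Reporter transcript levels after 24 h dosing were quantified by fluorescent RT-PCR and capillary electrophoresis.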

Assay [14] is described as follows: ATG_M_06_TRANS: Attagene TRANS-FACTORIAL HepG2 Assay for M06 Transcription Factor (Internal Marker) (AID 2282983; active means hit-call score of the fitted dose curve at least 0.9, where 1 is the maximum). To be noted: HepG2 Attagene TRANS M06 internal marker reporter. In short, it runs like this: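 Cells: HepG2, transient multi-reporter transfection. Exposure: 24 h. Detection: RT-PCR, 6-FAM labelling, HpaI digestion (2 h, 37 °C), capillary electrophoresis. Baseline: DMSO.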

A short description of assay [15]: ATG_M_32_TRANS: Attagene TRANS-FACTORIAL HepG2 Assay for M32 Transcription Factor (Internal Marker) (AID 2282984; active means hit-call score of the fitted dose curve at least 0.9, where 1 is the maximum;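 further: transcript level of a background control reporter unit measured by RT-PCR and capillary electrophoresis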). To be noted: HepG2 Attagene TRANS M32 internal marker reporter. Put shortly:
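Human hepatoma HepG2, transient MRTU transfection, 24 h treatment. RNA → RT-PCR → fluorescent primer extension → HpaI digest (2 h, 37 C) → CE. Positive-direction fit vs DMSO.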

The target of assay [16] is Cellular tumor antigen p53 (Homo sapiens) (UniProt P04637). As to the kind of experiment: ATG_p53_CIS: Attagene CIS-FACTORIAL HepG2 Assay for human p53 Transcription Factor (AID 2282994). To be noted: HepG2 p53 cis-element reporter, Attagene mRNA; actives raise or lower the signal. In short, it runs like this: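 HepG2, transient MRTU transfection (cis promoter elements, endogenous TFs); 24 h dosing; RNA isolation, RT-PCR, 6-FAM primer extension, HpaI digest, CE fluorescence; bidirectional fit vs DMSO.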

The nature of assay [17]: BSK_3C_TissueFactor: BioMAP Diversity Plus: 3C Assay for Tissue Factor Biomarker Activity (AID 2282997). To be noted: BioMAP 3C HUVEC, tissue factor biomarker readout; actives raise or lower the signal. Put shortly:
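Dosing of human umbilical vein endothelial cells preceded a 24 h incubation. Tissue Factor was then read by ELISA, with increases and decreases both scored relative to DMSO controls.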

Assay [18] in a line: BSK_3C_uPAR: BioMAP Diversity Plus: 3C Assay for Urokinase-type plasminogen activator receptor (uPAR) Biomarker Activity (AID 2282998). To be noted: BioMAP 3C HUVEC, uPAR biomarker ELISA; actives raise or lower the signal. Put shortly:
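Primary human umbilical vein endothelial cells, 3C system; surface uPAR measured by ELISA 24 h after dosing. Cytotoxicity via SRB total protein in parallel cultures; bidirectional fit against DMSO.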
On the technique in general: An ELISA detects its analyte on a solid surface through an enzyme-linked reagent.

A short description of assay [19]: BSK_3C_VCAM1: BioMAP Diversity Plus: 3C Assay for Vascular cell adhesion molecule 1 (VCAM1) Biomarker Activity (AID 2282999). To be noted: BioMAP 3C HUVEC, VCAM1 ELISA, cytokine-stimulated; actives raise or lower the signal. In short, it runs like this: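 Human umbilical vein endothelial cells were dosed with compound for 24 h, after which cell-surface VCAM-1 was quantified by ELISA. Bidirectional curve fitting used DMSO as negative control and activity baseline.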

Assay [20] deals with Nuclear receptor subfamily 4 group A member 2 (Homo sapiens) (UniProt P43354). The assay is described as follows: ATG_NURR1_TRANS: Attagene TRANS-FACTORIAL HepG2 Assay for human Nuclear Receptor Related Protein 1 (NURR1) (AID 2282985; active means hit-call score of the fitted dose curve at least 0.9, where 1 is the maximum). To be noted: HepG2 Attagene TRANS reporter, mRNA readout. In short, it runs like this: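 After 24 h chemical dosing, total RNA from transiently transfected HepG2 cells was reverse-transcribed and reporter cDNA PCR-amplified, FAM-labelled and analysed by capillary electrophoresis. Activity fitted in positive direction, DMSO as negative control.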

Molecules are shown by their SMILES. “And” between values parts separate entries of the source, which are not always exact repeats. Equal values may be shown once. Records with an inconclusive call do not appear. The source made the active and inactive calls. How the source made its calls, unless noted: active means hit-call score of the fitted dose curve at least 0.9, where 1 is the maximum; inactive means score below 0.9.

What is called AC50 is the midpoint of the concentration-response curve, whichever way the signal moves.

Glucocorticoid receptor (Homo sapiens), sequence (P04150 whole entry, looked up, the tested form may be a part): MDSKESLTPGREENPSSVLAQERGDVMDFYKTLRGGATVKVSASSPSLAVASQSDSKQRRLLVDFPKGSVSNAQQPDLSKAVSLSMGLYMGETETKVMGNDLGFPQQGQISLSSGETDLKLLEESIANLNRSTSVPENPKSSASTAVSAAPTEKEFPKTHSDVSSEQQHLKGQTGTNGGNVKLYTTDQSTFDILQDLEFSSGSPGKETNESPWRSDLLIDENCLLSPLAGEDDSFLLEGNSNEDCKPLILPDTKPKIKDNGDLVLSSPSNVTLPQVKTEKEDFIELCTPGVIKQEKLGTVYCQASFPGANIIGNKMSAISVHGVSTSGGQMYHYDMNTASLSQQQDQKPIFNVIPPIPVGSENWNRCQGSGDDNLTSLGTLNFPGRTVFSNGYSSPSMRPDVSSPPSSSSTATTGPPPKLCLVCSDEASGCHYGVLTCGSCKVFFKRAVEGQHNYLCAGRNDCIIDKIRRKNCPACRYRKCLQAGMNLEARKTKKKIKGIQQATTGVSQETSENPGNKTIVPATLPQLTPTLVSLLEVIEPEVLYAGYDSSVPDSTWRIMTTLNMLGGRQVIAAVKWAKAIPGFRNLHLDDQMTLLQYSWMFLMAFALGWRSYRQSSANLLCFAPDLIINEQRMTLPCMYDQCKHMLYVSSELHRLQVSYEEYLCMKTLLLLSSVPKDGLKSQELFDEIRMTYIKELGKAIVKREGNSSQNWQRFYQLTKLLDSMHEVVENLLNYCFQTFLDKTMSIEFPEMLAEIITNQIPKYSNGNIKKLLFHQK
Oxysterols receptor LXR-alpha (Homo sapiens), sequence (Q13133 whole entry, looked up, the tested form may be a part): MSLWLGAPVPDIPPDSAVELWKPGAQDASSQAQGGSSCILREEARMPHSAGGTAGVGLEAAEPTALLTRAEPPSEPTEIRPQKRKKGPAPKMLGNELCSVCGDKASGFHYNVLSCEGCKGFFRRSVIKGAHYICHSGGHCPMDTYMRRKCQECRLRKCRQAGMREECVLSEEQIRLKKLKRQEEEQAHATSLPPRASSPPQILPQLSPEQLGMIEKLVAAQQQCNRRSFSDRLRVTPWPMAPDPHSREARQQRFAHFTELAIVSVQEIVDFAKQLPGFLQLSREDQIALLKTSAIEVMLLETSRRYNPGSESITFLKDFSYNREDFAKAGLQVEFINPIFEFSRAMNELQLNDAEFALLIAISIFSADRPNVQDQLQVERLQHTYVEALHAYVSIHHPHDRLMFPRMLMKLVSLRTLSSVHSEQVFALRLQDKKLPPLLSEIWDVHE
Transcriptional activator Myb (Homo sapiens), sequence (P10242 whole entry, looked up): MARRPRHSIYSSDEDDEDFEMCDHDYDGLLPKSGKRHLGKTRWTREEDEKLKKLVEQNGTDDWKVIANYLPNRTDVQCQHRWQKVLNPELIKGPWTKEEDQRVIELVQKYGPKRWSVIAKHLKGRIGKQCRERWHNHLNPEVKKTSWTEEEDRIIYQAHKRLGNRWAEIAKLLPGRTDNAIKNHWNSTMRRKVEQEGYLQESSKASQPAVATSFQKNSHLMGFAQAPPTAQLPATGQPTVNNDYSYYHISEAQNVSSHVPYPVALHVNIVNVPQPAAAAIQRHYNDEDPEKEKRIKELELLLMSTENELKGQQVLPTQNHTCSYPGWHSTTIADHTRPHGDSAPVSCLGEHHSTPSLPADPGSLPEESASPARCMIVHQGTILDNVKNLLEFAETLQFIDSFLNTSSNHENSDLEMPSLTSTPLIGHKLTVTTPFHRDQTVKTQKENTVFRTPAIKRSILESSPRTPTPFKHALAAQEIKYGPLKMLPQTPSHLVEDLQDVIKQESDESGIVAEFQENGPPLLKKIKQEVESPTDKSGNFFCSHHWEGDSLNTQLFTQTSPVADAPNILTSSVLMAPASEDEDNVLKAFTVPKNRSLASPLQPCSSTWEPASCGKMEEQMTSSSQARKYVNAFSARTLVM
Hepatocyte nuclear factor 4-alpha (Homo sapiens), sequence (P41235 whole entry, looked up, the tested form may be a part): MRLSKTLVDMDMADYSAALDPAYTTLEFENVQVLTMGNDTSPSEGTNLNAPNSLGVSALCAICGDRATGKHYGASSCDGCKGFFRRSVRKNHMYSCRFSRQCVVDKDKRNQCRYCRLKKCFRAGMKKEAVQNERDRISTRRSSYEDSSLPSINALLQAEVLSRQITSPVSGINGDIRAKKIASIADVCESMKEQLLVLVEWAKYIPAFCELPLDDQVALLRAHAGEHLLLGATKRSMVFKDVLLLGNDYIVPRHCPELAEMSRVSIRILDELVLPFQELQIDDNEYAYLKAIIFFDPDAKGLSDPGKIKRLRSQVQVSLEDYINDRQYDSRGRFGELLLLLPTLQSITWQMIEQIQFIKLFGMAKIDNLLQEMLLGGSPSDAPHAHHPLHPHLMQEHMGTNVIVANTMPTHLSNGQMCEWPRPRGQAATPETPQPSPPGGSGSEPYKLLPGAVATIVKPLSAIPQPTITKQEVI
Myc proto-oncogene protein (Homo sapiens), sequence (P01106 whole entry, looked up): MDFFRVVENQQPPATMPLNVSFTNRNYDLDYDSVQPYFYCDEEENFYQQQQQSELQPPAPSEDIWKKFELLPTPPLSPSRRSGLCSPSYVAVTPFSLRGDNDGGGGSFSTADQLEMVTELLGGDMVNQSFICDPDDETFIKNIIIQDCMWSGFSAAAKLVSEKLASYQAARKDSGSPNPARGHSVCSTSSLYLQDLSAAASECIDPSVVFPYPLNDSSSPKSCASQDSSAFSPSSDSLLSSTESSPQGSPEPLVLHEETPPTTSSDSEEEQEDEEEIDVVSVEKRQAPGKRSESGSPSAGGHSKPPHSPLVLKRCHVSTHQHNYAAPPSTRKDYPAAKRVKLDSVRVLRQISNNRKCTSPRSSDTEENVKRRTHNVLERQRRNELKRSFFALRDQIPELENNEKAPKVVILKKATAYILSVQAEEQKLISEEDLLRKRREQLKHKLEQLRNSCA
Cellular tumor antigen p53 (Homo sapiens), sequence (P04637 whole entry, looked up): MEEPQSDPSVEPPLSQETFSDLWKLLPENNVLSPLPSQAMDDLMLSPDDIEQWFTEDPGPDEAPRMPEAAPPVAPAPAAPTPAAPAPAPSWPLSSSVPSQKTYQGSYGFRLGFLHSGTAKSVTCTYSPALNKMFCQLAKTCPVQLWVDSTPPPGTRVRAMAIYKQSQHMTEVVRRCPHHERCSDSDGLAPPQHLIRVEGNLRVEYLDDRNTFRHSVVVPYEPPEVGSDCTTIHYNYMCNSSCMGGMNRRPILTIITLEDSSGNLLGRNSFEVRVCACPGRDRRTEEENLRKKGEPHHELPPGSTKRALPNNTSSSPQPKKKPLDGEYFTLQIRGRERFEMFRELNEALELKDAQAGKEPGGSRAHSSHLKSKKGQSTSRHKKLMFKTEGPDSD
Estrogen-related receptor gamma (Homo sapiens), sequence (P62508 whole entry, looked up, the tested form may be a part): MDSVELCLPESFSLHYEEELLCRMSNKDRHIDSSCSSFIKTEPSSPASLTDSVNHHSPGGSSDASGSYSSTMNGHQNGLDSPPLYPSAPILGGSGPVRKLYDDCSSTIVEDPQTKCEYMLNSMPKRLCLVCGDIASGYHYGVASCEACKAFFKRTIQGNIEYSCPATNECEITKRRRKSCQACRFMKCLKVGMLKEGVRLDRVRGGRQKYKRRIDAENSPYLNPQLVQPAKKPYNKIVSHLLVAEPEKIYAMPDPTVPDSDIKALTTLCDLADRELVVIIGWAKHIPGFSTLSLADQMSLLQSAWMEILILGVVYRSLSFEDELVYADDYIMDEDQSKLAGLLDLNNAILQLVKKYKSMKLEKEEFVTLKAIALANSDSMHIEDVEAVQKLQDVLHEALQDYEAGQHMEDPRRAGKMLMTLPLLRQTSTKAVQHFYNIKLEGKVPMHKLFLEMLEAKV
Nuclear respiratory factor 1 (Homo sapiens), sequence (Q16656 whole entry, looked up): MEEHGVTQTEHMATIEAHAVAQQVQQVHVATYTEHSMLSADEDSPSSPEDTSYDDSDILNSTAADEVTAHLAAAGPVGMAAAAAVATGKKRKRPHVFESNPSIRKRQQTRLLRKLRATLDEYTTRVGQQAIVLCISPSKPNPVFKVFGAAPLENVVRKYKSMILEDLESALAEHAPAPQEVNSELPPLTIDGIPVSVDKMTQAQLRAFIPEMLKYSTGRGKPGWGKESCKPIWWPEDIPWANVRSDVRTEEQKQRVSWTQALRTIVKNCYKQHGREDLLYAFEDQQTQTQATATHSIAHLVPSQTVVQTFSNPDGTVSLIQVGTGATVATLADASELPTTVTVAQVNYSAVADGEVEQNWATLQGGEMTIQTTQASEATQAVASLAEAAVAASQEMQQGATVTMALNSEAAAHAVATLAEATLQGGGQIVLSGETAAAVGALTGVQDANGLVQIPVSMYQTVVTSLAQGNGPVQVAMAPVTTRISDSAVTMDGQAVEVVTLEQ
Nuclear receptor subfamily 4 group A member 2 (Homo sapiens), sequence (P43354 whole entry, looked up): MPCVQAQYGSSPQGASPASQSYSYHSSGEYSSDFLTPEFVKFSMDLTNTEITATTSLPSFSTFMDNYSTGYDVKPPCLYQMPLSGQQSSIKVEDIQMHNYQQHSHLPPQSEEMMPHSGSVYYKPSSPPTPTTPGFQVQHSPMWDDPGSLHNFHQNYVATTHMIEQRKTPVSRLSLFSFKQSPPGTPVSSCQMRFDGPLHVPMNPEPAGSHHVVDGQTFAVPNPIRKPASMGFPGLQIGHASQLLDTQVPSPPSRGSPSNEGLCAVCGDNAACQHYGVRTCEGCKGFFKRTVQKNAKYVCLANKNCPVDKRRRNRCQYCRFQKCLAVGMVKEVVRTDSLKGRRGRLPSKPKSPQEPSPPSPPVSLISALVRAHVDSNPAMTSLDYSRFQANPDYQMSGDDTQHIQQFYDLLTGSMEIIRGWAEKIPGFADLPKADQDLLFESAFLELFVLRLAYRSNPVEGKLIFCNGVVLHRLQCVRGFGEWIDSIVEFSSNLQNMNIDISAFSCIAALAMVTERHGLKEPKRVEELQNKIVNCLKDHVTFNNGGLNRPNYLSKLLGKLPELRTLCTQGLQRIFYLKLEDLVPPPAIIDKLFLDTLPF

For the molecule `CCC(=O)C1CC(C(C)C)CC=C1C` (stereo not given), the outcome in assay [1], in assay [2], in [3], in assay [4], in assay [5] and in assay [6] was inactive. Further, the call in [7], in [8] and in assay [10] was inactive. The AC50 in assay [9] was 40.1 µM (active).

On to `COc1ccc(C(=O)/C(Br)=C\C(=O)O)cc1`, for which the outcome in assay [1], in assay [11], in [12], in assay [13], in assay [14] and in assay [15] was inactive. The result in assay [4], in assay [5], in [6], in assay [7] and in assay [16] was inactive. The AC50 in assay [8] was 13 µM (active); in assay [9], 2.53 µM (active); in assay [10] it was 49.4 µM (active); in assay [17], 11.9 µM (active) and 10.2 µM (active); in assay [18], 29.7 µM (active) and 31.7 µM (active); in assay [19] it was 14.2 µM (active) and 20 µM (active).

Regarding `CCc1cccc(C)c1N`, the call in assay [1], in assay [2], in assay [3], in [13], in [15] and in assay [20] was inactive. In addition, the result in [4], in [6], in assay [7], in [9], in assay [10] and in assay [16] was inactive.

Take `C=Cc1ccc(OC(C)=O)cc1`: the outcome in assay [1], in [2], in assay [13], in [4], in [5] and in assay [6] was inactive. In addition, the molecule was classed as inactive in assay [7] and in assay [16]. The half-maximal activity concentration (AC50) in assay [9] is 6.87 µM (active).

Turning to `Fc1ccc(Br)cc1`, the outcome in assay [1], in assay [2], in [3], in [12], in assay [15] and in [20] was inactive. Further, the molecule was classed as inactive in [4], in assay [5], in assay [6], in assay [7], in assay [8] and in [9]. In addition, the result in assay [10], in [16], in assay [17], in [18] and in assay [19] was inactive.

For the origin of these results see PubChem BioAssay (EPA / NIEHS).
